We go through 31 compounds from ChEMBL document CHEMBL1961873, “Compounds: GSK PKIS; Assays: Nanosyn kinase panel” (2012).

Structures are written as SMILES. Values joined by “and” are separate entries in the source; they are usually repeats but may differ in a detail not shown here. Identical values can stand only once.

In one assay the target is Leucine-rich repeat serine/threonine-protein kinase 2 (Homo sapiens) (UniProt Q5S007). The note with it: at 0.1 µM.
Leucine-rich repeat serine/threonine-protein kinase 2 (Homo sapiens), sequence (Q5S007 whole entry): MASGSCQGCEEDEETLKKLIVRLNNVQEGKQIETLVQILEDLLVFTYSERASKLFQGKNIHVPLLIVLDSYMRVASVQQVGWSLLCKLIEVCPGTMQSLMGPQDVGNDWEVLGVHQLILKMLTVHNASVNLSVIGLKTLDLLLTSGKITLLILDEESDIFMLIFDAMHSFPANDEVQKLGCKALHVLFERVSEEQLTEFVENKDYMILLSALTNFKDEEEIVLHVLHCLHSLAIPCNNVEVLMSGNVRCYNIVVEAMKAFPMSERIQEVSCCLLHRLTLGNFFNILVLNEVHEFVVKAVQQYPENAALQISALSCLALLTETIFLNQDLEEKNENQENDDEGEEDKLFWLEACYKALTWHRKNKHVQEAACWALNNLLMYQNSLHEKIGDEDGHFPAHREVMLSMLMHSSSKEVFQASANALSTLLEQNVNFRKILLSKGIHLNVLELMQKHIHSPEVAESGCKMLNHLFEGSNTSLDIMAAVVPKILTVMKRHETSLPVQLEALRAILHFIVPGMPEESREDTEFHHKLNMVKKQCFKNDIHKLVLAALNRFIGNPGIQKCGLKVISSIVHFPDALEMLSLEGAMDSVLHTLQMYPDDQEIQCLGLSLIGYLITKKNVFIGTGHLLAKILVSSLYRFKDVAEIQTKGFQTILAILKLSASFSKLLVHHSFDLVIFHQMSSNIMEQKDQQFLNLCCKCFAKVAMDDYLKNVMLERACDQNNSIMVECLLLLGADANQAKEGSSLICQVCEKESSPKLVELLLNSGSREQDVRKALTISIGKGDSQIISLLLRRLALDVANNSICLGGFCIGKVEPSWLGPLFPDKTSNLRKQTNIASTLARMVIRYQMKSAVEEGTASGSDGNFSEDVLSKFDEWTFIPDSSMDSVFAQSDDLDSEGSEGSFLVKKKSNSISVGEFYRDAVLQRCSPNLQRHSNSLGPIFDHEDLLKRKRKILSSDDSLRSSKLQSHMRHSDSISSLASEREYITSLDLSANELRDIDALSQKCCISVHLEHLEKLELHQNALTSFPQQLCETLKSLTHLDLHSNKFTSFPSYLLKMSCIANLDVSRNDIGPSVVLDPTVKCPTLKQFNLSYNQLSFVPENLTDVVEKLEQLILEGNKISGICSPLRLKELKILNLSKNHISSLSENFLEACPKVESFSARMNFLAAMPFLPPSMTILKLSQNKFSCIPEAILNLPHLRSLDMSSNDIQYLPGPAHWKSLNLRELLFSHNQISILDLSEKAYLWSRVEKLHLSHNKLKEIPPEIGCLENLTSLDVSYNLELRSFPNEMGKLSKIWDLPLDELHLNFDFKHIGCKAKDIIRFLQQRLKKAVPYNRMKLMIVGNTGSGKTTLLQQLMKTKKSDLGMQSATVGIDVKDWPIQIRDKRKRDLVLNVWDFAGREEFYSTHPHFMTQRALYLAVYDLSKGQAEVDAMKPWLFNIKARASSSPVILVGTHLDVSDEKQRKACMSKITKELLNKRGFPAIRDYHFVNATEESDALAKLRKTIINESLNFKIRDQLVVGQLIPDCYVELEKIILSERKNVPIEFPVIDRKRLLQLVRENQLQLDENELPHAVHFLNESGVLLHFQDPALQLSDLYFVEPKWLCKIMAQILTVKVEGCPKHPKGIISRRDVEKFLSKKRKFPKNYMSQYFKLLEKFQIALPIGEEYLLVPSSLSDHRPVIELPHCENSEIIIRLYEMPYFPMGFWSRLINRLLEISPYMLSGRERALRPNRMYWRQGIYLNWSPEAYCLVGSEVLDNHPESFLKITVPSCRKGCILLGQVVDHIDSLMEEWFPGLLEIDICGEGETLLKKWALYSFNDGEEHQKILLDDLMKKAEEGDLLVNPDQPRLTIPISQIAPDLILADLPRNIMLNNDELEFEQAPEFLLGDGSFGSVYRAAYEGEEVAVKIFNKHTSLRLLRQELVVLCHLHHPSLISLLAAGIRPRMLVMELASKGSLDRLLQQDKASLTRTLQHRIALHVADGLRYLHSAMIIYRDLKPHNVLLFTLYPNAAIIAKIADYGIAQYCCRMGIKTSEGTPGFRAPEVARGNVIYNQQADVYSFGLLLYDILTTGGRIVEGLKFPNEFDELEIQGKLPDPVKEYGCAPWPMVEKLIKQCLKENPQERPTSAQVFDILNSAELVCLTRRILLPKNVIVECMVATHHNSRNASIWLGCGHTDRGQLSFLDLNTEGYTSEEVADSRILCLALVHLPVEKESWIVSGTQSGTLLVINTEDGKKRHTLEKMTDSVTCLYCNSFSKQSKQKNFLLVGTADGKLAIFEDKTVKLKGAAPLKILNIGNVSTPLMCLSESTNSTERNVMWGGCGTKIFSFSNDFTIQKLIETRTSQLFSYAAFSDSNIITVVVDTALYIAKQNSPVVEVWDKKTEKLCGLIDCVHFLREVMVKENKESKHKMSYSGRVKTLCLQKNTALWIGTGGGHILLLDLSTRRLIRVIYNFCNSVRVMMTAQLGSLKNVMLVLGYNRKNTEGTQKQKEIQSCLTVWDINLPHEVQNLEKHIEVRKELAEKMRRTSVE
Regarding `O=C1Nc2ccccc2/C1=C1\CCc2cc(O)ccc21`, the inhibition worked out at 17.6%.
Consider `CCS(=O)(=O)c1ccc(OC)c(Nc2ncc(-c3cccc(C(C)=O)c3)o2)c1`, for which the inhibition came out at 0.47%.
On the same count and under the same terms, next, `Cc1ccc(-c2cc3c(NC(=O)C4CC4)ncnc3o2)cc1`: 9.7%.
Take `COc1ccc(-c2nn3ncccc3c2-c2ccnc(Nc3ccc(F)c(F)c3)n2)cc1`: the inhibition turned out to be 5.52%.
Still for that read-out and setting: the figure for `O=C(Nc1n[nH]c2nnc(-c3cccnc3)cc12)C1CC1` is 0.99%; for `O=C(O[C@H]1CN[C@H](C#Cc2cc3ncnc(Nc4ccc5c(ccn5Cc5cc(F)ccc5F)c4)c3s2)C1)N1CCOCC1` it is 3.48%; for `COc1cccc(Nc2nccc(-c3cnn4ncccc34)n2)c1` it is 9.98%.
As for `Nc1nccc(-c2c(-c3ccc(F)cc3)ncn2C2CCNCC2)n1`, the inhibition is -1.76% and 1.62%.
For the compound `NC(=O)c1ccc2c(-c3ccnc(NCCCO)n3)c(-c3ccc(F)cc3)nn2c1`, the inhibition amounted to 5.47%.
Take `CS(=O)(=O)Nc1ccc(-c2cc(-c3ccccc3)cc(C(N)=O)c2N)cc1`: the inhibition was 1.64%.
Turning to `CS(=O)(=O)Nc1ccc(-c2ccc3c(NC(=O)C4CC4)n[nH]c3c2)cc1`, the inhibition amounted to 9.03%.
Still for that read-out and setting: next, `Cn1c(-c2nonc2N)nc2cnccc21`: 2.89%; `CC1=C(C(=O)Nc2ccc3[nH]ncc3c2)C(c2ccc(F)cc2)N=C(c2ccc(C(F)(F)F)nc2)N1` (configuration not stated): 2.81%; `c1ccc(-c2n[nH]cc2-c2ccnc(-c3ccc(OCCn4ccnc4)cc3)c2)nc1`: 0.79%.
Take `CS(=O)(=O)CCNCc1ccc(-c2ccc3ncnc(Nc4ccc(OCc5cccc(C(F)(F)F)c5)cc4)c3c2)o1`: the inhibition was determined as 1.61%.
As for `FC(F)(F)CNc1nccc(-c2cnn3ncccc23)n1`, the inhibition came to 3.07%.
As to `COc1ccc2ncn(-c3cc(O[C@H](C)c4ccccc4C(F)(F)F)c(C(N)=O)s3)c2c1`, the inhibition was determined as 4.72%.
Same read-out and setting: the figure for `N#Cc1cccc(Nc2ncc(-c3ccccc3)o2)c1` is 1.01%; for `CCN1CCC(C(=O)Nc2n[nH]c3nnc(-c4cccc(F)c4F)cc23)CC1` it is 1.99%.
Take `CNC(=O)c1ncccc1Nc1nc(Nc2cc3c(cc2OC)CCCN3C(=O)CN(C)C)nc2[nH]ccc12`: the inhibition was 29.7%.
As to `CNC(=O)c1cncc(/C=C/c2ccccc2C)c1`, the inhibition amounted to 3.81%.
On to `CS(=O)(=O)CCNCc1ccc(-c2ccc3ncnc(Nc4ccc(OCc5ccccc5)cc4)c3c2)o1`, for which the inhibition was found to be 3.3%.
Regarding `CS(=O)(=O)CCNCc1ccoc1-c1ccc2ncnc(Nc3ccc(OCc4ccccc4)cc3)c2c1`, the inhibition is 1.37%.
In the case of `COc1cc2c(cc1Nc1nc(Nc3cccc(F)c3C(N)=O)c3cc[nH]c3n1)N(C(=O)CN1CCN(C(C)C)CC1)CC2`, the inhibition was determined as 25.8%.
Consider `CN1CCC(n2cnc(-c3ccc(F)cc3)c2-c2ccnc(NCCO)n2)CC1`, for which the inhibition came out at 3.06%.
Regarding `CCn1c(-c2nonc2N)nc2cncc(C(=O)NCCNC)c21`, the inhibition is 6.11%.
Turning to `OCCCNc1nccc(-c2c(-c3ccc(F)cc3)nn3cc(C(F)(F)F)ccc23)n1`, the inhibition is 5.02%.
The same measure, in the same setting: next, `NS(=O)(=O)c1ccc(N/N=C2\C(=O)Nc3ccc(C(=O)NCc4ccncc4)cc32)cc1`: 5.05%; `CC1(C)CC(n2cnc(-c3ccc(F)cc3)c2-c2ccnc(N)n2)CC(C)(C)N1`: 0.31%.
Still for that read-out and setting: the figure for `COC(=O)Nc1nc2ccc(Oc3ccc(NC(=O)Nc4cc(C(F)(F)F)ccc4F)cc3)cc2s1` is 17.4%; for `COc1c(C(N)=O)cc(-c2ccc(Cl)cc2)cc1-c1ccc(S(N)(=O)=O)cc1` it is -0.34%.

The next assay has the same target. Particulars: at 1 µM.
`O=C1Nc2ccccc2/C1=C1\CCc2cc(O)ccc21`: the inhibition was 66.3%.
For `CCS(=O)(=O)c1ccc(OC)c(Nc2ncc(-c3cccc(C(C)=O)c3)o2)c1`, the inhibition came to 4.65%.
With `Cc1ccc(-c2cc3c(NC(=O)C4CC4)ncnc3o2)cc1`, the inhibition is 12.2%.
For `COc1ccc(-c2nn3ncccc3c2-c2ccnc(Nc3ccc(F)c(F)c3)n2)cc1`, the inhibition stood at 9.6%.
As for `O=C(Nc1n[nH]c2nnc(-c3cccnc3)cc12)C1CC1`, the inhibition stood at 4.69%.
For `O=C(O[C@H]1CN[C@H](C#Cc2cc3ncnc(Nc4ccc5c(ccn5Cc5cc(F)ccc5F)c4)c3s2)C1)N1CCOCC1`, the inhibition came to 6.3%.
Consider `COc1cccc(Nc2nccc(-c3cnn4ncccc34)n2)c1`, for which the inhibition came out at 21.1%.
Same read-out and setting: the figure for `Nc1nccc(-c2c(-c3ccc(F)cc3)ncn2C2CCNCC2)n1` is 3.33% and 3.21%.
Consider `NC(=O)c1ccc2c(-c3ccnc(NCCCO)n3)c(-c3ccc(F)cc3)nn2c1`, for which the inhibition is 7.44%.
On to `CS(=O)(=O)Nc1ccc(-c2cc(-c3ccccc3)cc(C(N)=O)c2N)cc1`, for which the inhibition is 4.15%.
Still for that read-out and setting: next, `CS(=O)(=O)Nc1ccc(-c2ccc3c(NC(=O)C4CC4)n[nH]c3c2)cc1`: 5.46%; `Cn1c(-c2nonc2N)nc2cnccc21`: 10.6%; `CC1=C(C(=O)Nc2ccc3[nH]ncc3c2)C(c2ccc(F)cc2)N=C(c2ccc(C(F)(F)F)nc2)N1` (configuration not stated): 7.24%.
Still for that read-out and setting: the figure for `c1ccc(-c2n[nH]cc2-c2ccnc(-c3ccc(OCCn4ccnc4)cc3)c2)nc1` is 7.44%; for `CS(=O)(=O)CCNCc1ccc(-c2ccc3ncnc(Nc4ccc(OCc5cccc(C(F)(F)F)c5)cc4)c3c2)o1` it is 5.55%; for `FC(F)(F)CNc1nccc(-c2cnn3ncccc23)n1` it is 8.2%.
For the compound `COc1ccc2ncn(-c3cc(O[C@H](C)c4ccccc4C(F)(F)F)c(C(N)=O)s3)c2c1`, the inhibition was determined as 15.9%.
Turning to `N#Cc1cccc(Nc2ncc(-c3ccccc3)o2)c1`, the inhibition stood at 2.11%.
Regarding `CCN1CCC(C(=O)Nc2n[nH]c3nnc(-c4cccc(F)c4F)cc23)CC1`, the inhibition is 3.27%.
Take `CNC(=O)c1ncccc1Nc1nc(Nc2cc3c(cc2OC)CCCN3C(=O)CN(C)C)nc2[nH]ccc12`: the inhibition is 26.6%.
`CNC(=O)c1cncc(/C=C/c2ccccc2C)c1`: the inhibition worked out at 6.67%.
`CS(=O)(=O)CCNCc1ccc(-c2ccc3ncnc(Nc4ccc(OCc5ccccc5)cc4)c3c2)o1`: the inhibition was 6.64%.
For the compound `CS(=O)(=O)CCNCc1ccoc1-c1ccc2ncnc(Nc3ccc(OCc4ccccc4)cc3)c2c1`, the inhibition came to 3.82%.
Turning to `COc1cc2c(cc1Nc1nc(Nc3cccc(F)c3C(N)=O)c3cc[nH]c3n1)N(C(=O)CN1CCN(C(C)C)CC1)CC2`, the inhibition came out at 76.8%.
On to `CN1CCC(n2cnc(-c3ccc(F)cc3)c2-c2ccnc(NCCO)n2)CC1`, for which the inhibition came to 4.49%.
Turning to `CCn1c(-c2nonc2N)nc2cncc(C(=O)NCCNC)c21`, the inhibition is 28.8%.
Same read-out and setting: the figure for `OCCCNc1nccc(-c2c(-c3ccc(F)cc3)nn3cc(C(F)(F)F)ccc23)n1` is 7.46%; for `NS(=O)(=O)c1ccc(N/N=C2\C(=O)Nc3ccc(C(=O)NCc4ccncc4)cc32)cc1` it is 11.6%; for `CC1(C)CC(n2cnc(-c3ccc(F)cc3)c2-c2ccnc(N)n2)CC(C)(C)N1` it is 5.05%.
Take `COC(=O)Nc1nc2ccc(Oc3ccc(NC(=O)Nc4cc(C(F)(F)F)ccc4F)cc3)cc2s1`: the inhibition came out at 48.5%.
Consider `COc1c(C(N)=O)cc(-c2ccc(Cl)cc2)cc1-c1ccc(S(N)(=O)=O)cc1`, for which the inhibition turned out to be 6.11%.
